Data reported in PubChem BioAssay (NCI).
The panel holds about 79,000 compounds, 15% with a hit somewhere; the sample as a whole holds those more often. Rule as the data show it: active = growth inhibition above about 70%; inactive = the rest.

How the values were obtained:
[1] = NCI Yeast Anticancer Drug Screen. Data for the rad50 strain (AID 155);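 also: 0% = growth of vehicle-only cultures of the same strain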; conditions: S. cerevisiae rad50 strain growth inhibition; at 50.0 µM; hits give high values
Outline: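 Genetically altered yeast (DNA repair pathway); compound treatment; growth inhibition vs vehicle ctrl.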

[2] = NCI Yeast Anticancer Drug Screen. Data for the mec2-1 strain (AID 157); conditions: S. cerevisiae mec2-1 strain, at 50.0 µM, hits give high values
Outline: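 Using mec2-1 yeast: add compound, measure growth, express inhibition versus vehicle-treated cultures.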

[3] = NCI Yeast Anticancer Drug Screen. Data for the sgs1 mgt1 strain (AID 161);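 also: 0% = growth of cultures given vehicle only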; conditions: S. cerevisiae sgs1 mgt1 strain, at 50.0 µM, hits give high values
Outline: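 Compounds are added to genetically altered yeast, and growth is compared with cultures given vehicle alone to give percent inhibition.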

[4] = NCI Yeast Anticancer Drug Screen. Data for the bub3 strain (AID 167); conditions: S. cerevisiae bub3 mutant strain, at 50.0 µM, hits give high values
Outline: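 Yeast carrying a defined mutation is treated with each compound, and growth is compared with that of vehicle-exposed cells to give inhibition.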

[5] = NCI Yeast Anticancer Drug Screen. Data for the mlh1 rad18 strain (AID 175); conditions: S. cerevisiae mlh1 rad18 strain growth inhibition; at 50.0 µM; hits give high values
Outline: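 Steps: expose repair-defective yeast to compound; measure growth; express inhibition against vehicle-treated controls.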

[6] = NCI Yeast Anticancer Drug Screen. Data for the cln2 rad14 strain (AID 165);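 also: 0% = growth equal to vehicle treated cultures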; conditions: S. cerevisiae cln2 rad14 strain, at 50.0 µM, hits give high values
Outline: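 Yeast strain cln2 rad14, bearing defects in cell cycle control and DNA repair, serves as the test system; values reflect growth inhibition compared with vehicle.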

Measured: growth inhibition

CCCCC1(CC)COC2(CCCC2)OC1
inactive: [1] 18.6% | [2] 2.25% | [3] -11.6% | [4] -9.7% | [5] 12.4%

COc1ccc(C(O)C(O)(c2ccccc2)c2ccc(OC)cc2)cc1 (stereo not given)
inactive: [1] -6.05% | [2] -4.1% | [3] -6.3% | [4] 19.9% | [5] -11.6%

C/C=C/C(=O)OCCCCCCCCCCCCCCCCCC
inactive: [1] 13.7% | [2] -23.8% | [3] 11.7% | [4] 15.5% | [5] 21%

O=[N+]([O-])c1cccc(N=Cc2ccccc2)c1
inactive: [1] 7.25% | [2] 12.9% | [3] -7.4% | [4] 13.8% | [5] 6.05%

Cc1[nH]c(=O)n2c(C)nnc2c1C(=O)O
inactive: [1] -5.3% | [2] -4.15% | [3] 1.95% | [4] -2.7% | [5] -1.55%

CC1(C)CC2=C(Sc3ccccc3N2)C(=O)C1C(=O)C(=O)Nc1cc(Cl)ccc1Cl (stereo not given)
inactive: [1] -1.3% | [2] -6.95% | [3] -6.85% | [4] -0.25% | [5] -9.55%

CC(C)(C)c1ccc(O)c(C(O)c2cccnc2)c1 (stereo not given)
inactive: [1] 18.7% | [2] 16.6% | [3] 16.5% | [4] 29.8% | [5] 39.2%

Nc1ncnc2c(C3OC(CO)C(O)C3O)nsc12 (stereo not given)
inactive: [1] -6.8% | [2] -23.6% | [3] -37.1% | [4] -32.1% | [5] -38%

ClC(Cl)(Cl)C1CCC2CCCC21 (stereo not given)
inactive: [1] 4.15% | [2] -24.1% | [3] -3.45% | [4] -9.1% | [5] -0.8%

COc1cc(-c2cc(=O)c3c(O)c(OC)c(OC)cc3o2)ccc1O
inactive: [1] -34.3% | [2] -40.2% | [3] -28.5% | [4] -36.6% | [5] -41.5%

CCC(C(=O)NC1c2ccccc2Oc2ccccc21)c1ccccc1 (stereo not given)
inactive: [1] -0.85% | [2] -9.85% | [3] 0.55% | [4] 4.5% | [5] -2.5%

COc1ccc(-n2c(CCCC(=O)O)nc3c2C(=O)c2ccccc2C3=O)cc1
inactive: [1] 20.4% | [2] 23.8% | [3] 25.5% | [4] 25.1% | [5] 33.5%

FC(F)(F)c1ccccc1N=Cc1cccs1
inactive: [1] -12.1% | [2] -9.55% | [3] 23.1% | [4] 13.4% | [5] 20.3%

CCOC(=O)c1c[nH]c2c(=O)n(C)c(=O)[nH]c12
inactive: [1] 7.25% | [2] -7.75% | [3] 3.5% | [4] 0.5% | [5] 24.1%

COC(=O)C1CSCN1 (stereo not given)
inactive: [1] -23.9% | [2] -4.3% | [3] -26.9% | [6] -61.4% | [5] -12.8%

CC1OC(OC2C(CO)OC(O[C@H]3CC[C@@]4(C)C(=CC[C@H]5[C@@H]6C[C@@H]7O[C@]8(CC[C@@H](C)CN8)[C@@H](C)[C@@H]7[C@@]6(C)CC[C@@H]54)C3)C(O)C2O)C(O)C(O)C1O (stereo not given in full)
inactive: [1] -17.1% | [2] -26.6% | [3] -0.75% | [6] 15.2% | [5] 1.7%

NCCSSC/C=C\CSSCCN
inactive: [1] 2.65% | [2] 1.5% | [3] -24.1% | [6] 16.2% | [5] -12.9%

COc1ccc(S(=O)(=O)c2ccc(F)cc2)cc1
inactive: [1] -22.1% | [2] -14.2% | [3] -3.65% | [4] -12.7% | [5] -21.4%

C1=C[CH]([Sn]([CH]2C=Cc3ccccc32)([CH]2C=Cc3ccccc32)[CH]2C=Cc3ccccc32)c2ccccc21 (stereo not given)
inactive: [1] -14.2% | [2] -6.75% | [3] -1% | [4] 1.2% | [5] -1.7%

COc1cc2c(cc1Cc1cc(OC)c(OC)c(OC)c1)OCO2
inactive: [1] 4.35% | [2] -17.2% | [3] 9.55% | [4] 28.9% | [5] 24.4%

C[N+](C)(C)C/C=C/C[N+](C)(C)C
inactive: [1] 9.85% | [2] -3.1% | [3] -5.95% | [6] -22.3% | [5] 1.85%

N#CNc1nc(N)cc(=O)[nH]1
inactive: [1] -4.65% | [2] -23.6% | [3] -2.45% | [4] -27.1% | [5] 11.2%

CS(=O)(=O)Nc1cccc(C(=O)O)c1
inactive: [1] 28.6% | [2] -0.05% | [3] 14.8% | [4] -28.9% | [5] -23%

CCNC1=CC(=O)c2ncccc2C1=O
inactive: [1] 47.9% | [2] 15.7% | [3] 27.7% | [4] 39.2% | [5] 28.4%

CCCOc1cc2c(cc1C(C)c1ccc(OCC)c(C)c1)OCO2 (stereo not given)
inactive: [1] -1.7% | [2] 0.75% | [3] -9.05% | [4] -3.9% | [5] -5.1%

Cc1cc(N=Nc2ccc(C(=O)Nc3ccc4cc(S(=O)(=O)O)ccc4c3)cc2)c(N)c(N=Nc2ccc(N=Nc3ccc(O)c(C(=O)O)c3)cc2)c1N
inactive: [1] 8.2% | [2] 29.6% | [3] 53.8% | [4] -11.3% | [5] 44.6%

O=c1nc(Sc2ccccc2)ccn1C1OC(CO)C(O)C1O (stereo not given)
inactive: [1] -11.5% | [2] -8.95% | [3] -1.45% | [4] 6.55% | [5] 5.95%

S=c1[nH]ncn2nc3ccccc3c12
inactive: [1] 0.15% | [2] 2.5% | [3] -2.25% | [4] -3.85% | [5] 1.7%

COc1cc(C(O)C(CO)Oc2c(OC)cc(C3OCC4C(c5cc(OC)c(O)c(OC)c5)OCC34)cc2OC)ccc1O (stereo not given)
inactive: [1] 20.1% | [2] 1.4% | [3] -2.05% | [4] -6.7% | [5] 15.2%

CC1=C(CN(CC(=O)O)CC(=O)O)C(=O)C(C(C)C)=C/C1=C(\c1ccccc1S(=O)(=O)O)c1cc(C(C)C)c(O)c(CN(CC(=O)O)CC(=O)O)c1C
inactive: [1] -3.55% | [2] -24.8% | [6] 4.2% | [4] 0.75% | [5] -8.7%

Cc1c(C(CC(=O)c2ccccc2)C(=O)O)c2ccccc2n1C (stereo not given)
inactive: [1] 2.05% | [2] -25.3% | [6] -32.3% | [4] 52% | [5] -11.4%

Cc1ccc2c(ccc3ccccc32)n1
inactive: [1] 59.8% | [2] 16.8% | [6] -4.4% | [4] 50.5% | [5] 45.4%

CN(C)CC(CN(C)C)C(=O)O
inactive: [1] -0.2% | [2] 2.75% | [6] 22% | [4] -6.25% | [5] -15.7%
